# Reference: the supplement of paper PMC7411054
# Where a name gives a salt, the structure may show the parent alone.
# What was measured:
# Assay in all cases: lowest phenotypically active concentration; higher = less potent
# Conditions in all cases: treatment time: 24 h
# HepG2-CANX-COX4 = test system: HepG2-CANX-COX4
# Method in brief: (§1)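 Fifteen gene-edited A549, HepG2 and WPMY1 reporter lines (BFP segmentation plus GFP and RFP/FusionRed markers) were treated at 0.3, 1, 3 or 9 µM for 24 h, four wells each, then imaged live. Live-cell features per well were normalised to DMSO control wells. Deviation required ≥3 of 4 wells beyond the 95th percentile of DMSO Euclidean distances, and reproducibility required median replicate Pearson correlation above the 95th percentile of non-replicates. Phenotypic activity needed both criteria.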
# HepG2-GM130-SQSTM1 = test system: HepG2-GM130-SQSTM1
# Method in brief: as §1
# HepG2-TP53BP1-CLTA = test system: HepG2-TP53BP1-CLTA
# Method in brief: as §1
# HepG2-TUBA1B-RELA = test system: HepG2-TUBA1B-RELA
# Method in brief: as §1
# WPMY1-ACTB-RAB5A = test system: WPMY1-ACTB-RAB5A
# Method in brief: as §1
# WPMY1-CANX-COX4 = test system: WPMY1-CANX-COX4
# Method in brief: as §1
# WPMY1-TP53BP1-CLTA = test system: WPMY1-TP53BP1-CLTA
# Method in brief: as §1
# WPMY1-TUBA1B-RELA = test system: WPMY1-TUBA1B-RELA
# Method in brief: as §1
# A549-TP53BP1-CLTA = test system: A549-TP53BP1-CLTA
# Method in brief: as §1
SMILES,lowest phenotypically active concentration (HepG2-CANX-COX4),lowest phenotypically active concentration (HepG2-GM130-SQSTM1),lowest phenotypically active concentration (HepG2-TP53BP1-CLTA),lowest phenotypically active concentration (HepG2-TUBA1B-RELA),lowest phenotypically active concentration (WPMY1-ACTB-RAB5A),lowest phenotypically active concentration (WPMY1-CANX-COX4),lowest phenotypically active concentration (WPMY1-TP53BP1-CLTA),lowest phenotypically active concentration (WPMY1-TUBA1B-RELA),lowest phenotypically active concentration (A549-TP53BP1-CLTA)
O=c1cc(N2CCOCC2)oc2c(-c3cccc4c3sc3ccccc34)cccc12,3 µM,1 µM,1 µM,1 µM,1 µM,1 µM,3 µM,9 µM,–
"CCCCCCCCCCCCC/C=C/[C@@H](O)[C@H](CO)N(C)C [N,N-Dimethylsphingosine]",3 µM,9 µM,3 µM,9 µM,3 µM,3 µM,9 µM,3 µM,–
COCCCC/C(=N/OCCN)c1ccc(C(F)(F)F)cc1 [fluvoxamine],–,–,9 µM,9 µM,9 µM,–,–,–,–
Cc1cc(CS(=O)(=O)c2ccccc2)cc(OCc2ccc(CN3CCC[C@@H]3CO)cc2)c1 [PF 543 hydrochloride],–,9 µM,9 µM,–,9 µM,–,–,–,–
CN1C(=O)/C(=C2/Nc3ccccc3/C2=N/O)c2ccc(Br)cc21,3 µM,–,–,–,1 µM,9 µM,–,–,–
O=C(Nc1nc2cc(C(F)(F)F)cc(NC3CC3)n2n1)c1cccnc1,3 µM,–,9 µM,9 µM,3 µM,9 µM,3 µM,–,–
CC1=C(/C=C/C(C)=C\C=C\C(C)=C\C(=O)O)C(C)(C)CCC1 [tretinoin],≤ 0.3 µM,9 µM,–,–,1 µM,1 µM,1 µM,3 µM,–
CN1CCC(CN2c3ccccc3Sc3ccccc32)C1 (stereo not drawn) [methdilazine],–,9 µM,9 µM,9 µM,9 µM,9 µM,9 µM,9 µM,–
N#Cc1cccc(-c2c[nH]c3ncnc(N4CCOCC4)c23)c1,3 µM,3 µM,3 µM,1 µM,9 µM,9 µM,3 µM,–,–
CNCCCC12CCC(c3ccccc31)c1ccccc12 [maprotiline],–,9 µM,9 µM,3 µM,9 µM,9 µM,9 µM,9 µM,–
O[C@H](CNC[C@H](O)[C@@H]1CCc2cc(F)ccc2O1)[C@@H]1CCc2cc(F)ccc2O1 [nebivolol],–,–,9 µM,3 µM,3 µM,9 µM,9 µM,3 µM,–
CN1CCN(c2ccc(-c3cccc(CN4CCOCC4)c3)cc2NC(=O)c2c[nH]c(=O)cc2C(F)(F)F)CC1,–,9 µM,9 µM,9 µM,–,9 µM,9 µM,9 µM,–
NC(=O)C(c1ccccc1)(c1ccccc1)[C@@H]1CCN(CCc2ccc3c(c2)CCO3)C1 [darifenacin],9 µM,9 µM,9 µM,–,–,–,9 µM,–,–
CC(CN(C)C)CN1c2ccccc2Sc2ccccc21.CC(CN(C)C)CN1c2ccccc2Sc2ccccc21 (stereo not drawn) [alimemazine],–,9 µM,9 µM,9 µM,9 µM,–,–,9 µM,–
CC(CN1c2ccccc2Sc2ccccc21)N(C)C (stereo not drawn) [promethazine],–,9 µM,9 µM,9 µM,9 µM,–,9 µM,9 µM,–
Fc1ccc([C@@H]2CCNC[C@H]2COc2ccc3c(c2)OCO3)cc1 [paroxetine],–,9 µM,9 µM,3 µM,9 µM,9 µM,9 µM,9 µM,–
CC(C)(C)n1nc(-c2ccc(Cl)cc2)c2c(N)ncnc21,–,–,3 µM,–,–,–,–,–,–
CC(C)c1nc(CN(C)C(=O)N[C@H](C(=O)N[C@@H](Cc2ccccc2)C[C@H](O)[C@H](Cc2ccccc2)NC(=O)OCc2cncs2)C(C)C)cs1 [ritonavir],–,9 µM,–,–,–,–,–,–,–
CCN1/C(=C/C(C)=O)Sc2ccc(O)cc21,–,–,–,–,9 µM,–,9 µM,–,9 µM
Cc1ccc(NC(=O)c2cccc(C(C)(C)C#N)c2)cc1Nc1ccc2ncn(C)c(=O)c2c1,≤ 0.3 µM,≤ 0.3 µM,≤ 0.3 µM,≤ 0.3 µM,3 µM,9 µM,9 µM,–,1 µM
CCOC(=O)c1c2c3c(cccc3[nH]c1=O)C(=O)c1ccccc1-2,–,–,≤ 0.3 µM,–,–,–,–,–,–
O=C(/C=C/c1ccc2ccccc2n1)c1ccncc1,–,9 µM,–,9 µM,9 µM,–,9 µM,9 µM,–
COc1ccccc1C(=O)Nc1cc2c(cc1N1CCCC1)n(C)c(=O)n2C,–,–,–,–,9 µM,–,–,–,–
COc1ccc(CCc2nc3cc(-c4c(C)noc4C)ccc3n2C[C@H](C)N2CCOCC2)cc1Cl,9 µM,9 µM,9 µM,9 µM,9 µM,–,–,9 µM,–
O=C(Nc1ccc(CN2CCOCC2)cc1)c1ccc(-c2cccc(Cl)c2)o1,–,–,–,9 µM,–,–,–,–,–
O=C(Nc1ccncc1)c1cc([N+](=O)[O-])ccc1Cl,3 µM,9 µM,9 µM,9 µM,–,9 µM,–,9 µM,9 µM
COc1cc(OC)c2c(=O)[nH]c(-c3cc(C)c(OCCO)c(C)c3)nc2c1 [apabetalone],9 µM,9 µM,–,–,–,–,9 µM,9 µM,–
CNC(=O)c1cc(Oc2ccc(NC(=O)Nc3ccc(Cl)c(C(F)(F)F)c3)c(F)c2)ccn1 [regorafenib],3 µM,≤ 0.3 µM,≤ 0.3 µM,≤ 0.3 µM,–,–,9 µM,–,9 µM
Cc1ccc(S(=O)(=O)c2ccc([N+](=O)[O-])o2)cc1,–,9 µM,–,3 µM,3 µM,9 µM,3 µM,9 µM,–
CC1CNCCN1S(=O)(=O)c1cccc2cnccc12 (stereo not drawn) [H-7 dihydrochloride],9 µM,9 µM,–,9 µM,9 µM,9 µM,–,9 µM,–
